From PubChem BioAssay (EPA / NIEHS) come the findings set out here.

Read-out in assay [1]: Interleukin-6 (IL6), IL6 (gene 3569)
Description: BSK_CASM3C_IL6: BioMAP Diversity Plus: CASM3C Assay for Interleukin-6 (IL6) Biomarker Activity for (AID 2283040). Particulars: primary human coronary artery smooth muscle cells; actives raise or lower the signal.

Read-out in assay [2]: Tissue plasminogen activator (tPA), PLAT (gene 5327)
Description: BSK_BE3C_tPA: BioMAP Diversity Plus: BE3C Assay for Tissue plasminogen activator (tPA) Biomarker Activity (AID 2283041).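 As to outcome: tPA level quantified by ELISA one day after compound addition.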 Particulars: primary human bronchial epithelial cells; actives raise or lower the signal. The essentials: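 Gain- or loss-of-signal in tPA, measured by ELISA, derived by bidirectional fitting against DMSO. Cells: human primary bronchial epithelial; read at 24 h after chemical dosing.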

Read-out in assay [3]: Interleukin-8 (IL8), CXCL8 (gene 3576)
As to the kind of experiment: BSK_CASM3C_IL8: BioMAP Diversity Plus: CASM3C Assay for Interleukin-8 (IL8) Biomarker Activity (AID 2283042).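 Also: IL-8 protein level quantified by ELISA.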 As to conditions: primary human coronary artery smooth muscle cells; actives raise or lower the signal.

Read-out in assay [4]: Human Leukocyte Antigen - DR isotype (HLADR), HLA-DRA (gene 3122)
Description: BSK_CASM3C_HLADR: BioMAP Diversity Plus: CASM3C Assay for Human Leukocyte Antigen - DR isotype (HLADR) Biomarker Activity (AID 2283043).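 Also: cell-surface HLA-DR protein level quantified by ELISA.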 Particulars: primary human coronary artery smooth muscle cells; actives raise or lower the signal.

Read-out in assay [5]: Macrophage colony-stimulating factor (MCSF), CSF1 (gene 1435)
As to the kind of experiment: BSK_CASM3C_MCSF: BioMAP Diversity Plus: CASM3C Assay for Macrophage colony-stimulating factor (MCSF) Biomarker Activity (AID 2283044).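 Also: M-CSF protein amount quantified by ELISA after 24 h exposure.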 As to conditions: primary human coronary artery smooth muscle cells; actives raise or lower the signal.

Read-out in assay [6]: Low-density lipoprotein receptor (LDLR), LDLR (gene 3949)
Description: BSK_CASM3C_LDLR: BioMAP Diversity Plus: CASM3C Assay for Low-density lipoprotein receptor (LDLR) Biomarker Activity (AID 2283045).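 Also: LDLR protein level on the cell surface quantified by ELISA.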 As to conditions: primary human coronary artery smooth muscle cells; actives raise or lower the signal.

Read-out in assay [7]: Monocyte Chemoattractant Protein-1 (MCP1), CCL2 (gene 6347)
Description: BSK_CASM3C_MCP1: BioMAP Diversity Plus: CASM3C Assay for Monocyte Chemoattractant Protein-1 (MCP1) Biomarker Activity (AID 2283046).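 Also: MCP-1 level quantified by ELISA 24 h after dosing.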 Particulars: primary human coronary artery smooth muscle cells; actives raise or lower the signal.

Assay [8] in a line: BSK_CASM3C_Proliferation: Cell Proliferation Assessment in the BioMAP Diversity Plus: CASM3C Assay (AID 2283047).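 Also: sulforhodamine B total protein stain as relative cell number at 560 nm; sub-confluent cells exposed 48 h before staining; fitted both ways against DMSO so gain or loss of cell number.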 As to conditions: primary human coronary artery smooth muscle cells.
Read-out in assay [9]: Monokine induced gamma interferon (MIG), CXCL9 (gene 4283)
Description: BSK_CASM3C_MIG: BioMAP Diversity Plus: CASM3C Assay for Monokine induced gamma interferon (MIG) Biomarker Activity (AID 2283048).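 Also: MIG protein level measured by ELISA.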 As to conditions: primary human coronary artery smooth muscle cells; actives raise or lower the signal.

Read-out in assay [10]: serum amyloid A (SAA), SAA1 (gene 6288)
Description: BSK_CASM3C_SAA: BioMAP Diversity Plus: CASM3C Assay for serum amyloid A (SAA) Biomarker Activity (AID 2283049).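 Also: SAA protein level quantified by ELISA.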 As to conditions: primary human coronary artery smooth muscle cells; actives raise or lower the signal.

Assay [11] can be described thus: BSK_CASM3C_SRB: Viability Assessment in the BioMAP Diversity Plus: CASM3C Assay (AID 2283050).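 Also: total protein by SRB staining as cytotoxicity measure in parallel cultures; cells exposed to compound for 24 h.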 As to conditions: primary human coronary artery smooth muscle cells.
Read-out in assay [12]: Thrombomodulin, THBD (gene 7056)
As to the kind of experiment: BSK_CASM3C_Thrombomodulin: BioMAP Diversity Plus: CASM3C Assay for Thrombomodulin Biomarker Activity (AID 2283051).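 Also: thrombomodulin protein level measured by ELISA 24 h after dosing.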 As to conditions: primary human coronary artery smooth muscle cells; actives raise or lower the signal.

Read-out in assay [13]: Tissue Factor, F3 (gene 2152)
Description: BSK_CASM3C_TissueFactor: BioMAP Diversity Plus: CASM3C Assay for Tissue Factor Biomarker Activity (AID 2283052).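 Also: cell surface tissue factor protein level read by ELISA.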 As to conditions: primary human coronary artery smooth muscle cells; actives raise or lower the signal.

Read-out in assay [14]: Interferon-gamma inducible Protein 10 (IP10), CXCL10 (gene 3627)
Description: BSK_hDFCGF_IP10: BioMAP Diversity Plus: hDFCGF Assay for Interferon-gamma inducible Protein 10 (IP10) Biomarker Activity (AID 2283053). Particulars: primary human foreskin fibroblasts; actives raise or lower the signal. Put shortly:
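Cells: human dermal foreskin fibroblasts. Exposure: 24 h post-dosing. Detection: IP-10 ELISA, with values expressed against DMSO controls and fitted in both directions.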

Read-out in assay [15]: Urokinase-type plasminogen activator receptor (uPAR), PLAUR (gene 5329)
Description: BSK_CASM3C_uPAR: BioMAP Diversity Plus: CASM3C Assay for Urokinase-type plasminogen activator receptor (uPAR) Biomarker Activity (AID 2283054).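 Also: cell-surface uPAR protein level quantified by ELISA.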 As to conditions: primary human coronary artery smooth muscle cells; actives raise or lower the signal.

Read-out in assay [16]: Vascular cell adhesion molecule 1 (VCAM1), VCAM1 (gene 7412)
As to the kind of experiment: BSK_CASM3C_VCAM1: BioMAP Diversity Plus: CASM3C Assay for Vascular cell adhesion molecule 1 (VCAM1) Biomarker Activity (AID 2283055).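 Also: VCAM-1 protein level quantified by ELISA on the cells.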 Particulars: primary human coronary artery smooth muscle cells; actives raise or lower the signal.

Read-out in assay [17]: Collagen III, COL3A1 (gene 1281)
As to the kind of experiment: BSK_hDFCGF_CollagenIII: BioMAP Diversity Plus: hDFCGF Assay for Collagen III Biomarker Activity (AID 2283056). As to conditions: primary human foreskin fibroblasts; actives raise or lower the signal. The essentials:
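Response relative to DMSO, fitted in both directions, reflects ELISA-measured collagen III in human primary skin fibroblasts 24 h after compound addition.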

Read-out in assay [18]: Epidermal growth factor receptor (EGFR), EGFR (gene 1956)
As to the kind of experiment: BSK_hDFCGF_EGFR: BioMAP Diversity Plus: hDFCGF Assay for Epidermal growth factor receptor (EGFR) Biomarker Activity (AID 2283057). As to conditions: primary human foreskin fibroblasts; actives raise or lower the signal. The essentials: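 Dosing human primary skin fibroblasts, then measuring surface EGFR by ELISA at 24 h, gives the endpoint; gains and losses relative to DMSO were fitted in both directions.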

Read-out in assay [19]: Interleukin-8 (IL8), CXCL8 (gene 3576)
Description: BSK_hDFCGF_IL8: BioMAP Diversity Plus: hDFCGF Assay for Interleukin-8 (IL8) Biomarker Activity (AID 2283058). Particulars: primary human foreskin fibroblasts; actives raise or lower the signal. Put shortly:
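Fibroblast monolayers (human foreskin, hDFCGF) received test chemical for 24 h before ELISA detection of IL-8; either increases or decreases relative to DMSO count as activity.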

A short description of assay [20]: BSK_hDFCGF_Proliferation: Cell Proliferation Assessment in the BioMAP Diversity Plus: hDFCGF Assay (AID 2283059).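 Also: curves fitted for both rise and fall of signal versus DMSO baseline.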 Particulars: primary human foreskin fibroblasts. Put shortly: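 Primary human foreskin fibroblasts, sub-confluent; […]; 10% TCA fix, 0.1% SRB stain, A560 total protein. Gain/loss fitted bidirectionally vs DMSO control.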

Structures are written as SMILES. “And” between values parts separate entries of the source, which are not always exact repeats. Identical values can stand only once. The source holds several records for some structures; these can differ, active in one and inactive in another. The source made the active and inactive calls. The calls were made as follows: active = hit-call score of the fitted dose curve at least 0.9, where 1 is the maximum; inactive = score below 0.9.

In the case of `O=C(O)C(F)(OC(F)(F)C(F)(OC(F)(F)C(F)(OC(F)(F)C(F)(F)C(F)(F)F)C(F)(F)F)C(F)(F)F)C(F)(F)F` (centres undefined), the outcome in [1], in assay [2], in assay [3], in assay [4], in assay [5] and in [6] was inactive. The outcome in assay [7], in assay [8], in [9], in assay [10], in assay [11] and in assay [12] was inactive. For the same compound, the outcome in [13], in assay [14], in assay [15], in [16], in [17] and in assay [18] was inactive. Besides, the result in [19] and in [20] was inactive.
Regarding `CS(C)(=O)=O`, the result in assay [1], in assay [2], in assay [3], in [4], in assay [5] and in assay [6] was inactive. The outcome in [7], in assay [8], in [9], in [10], in assay [11] and in [12] was inactive. Further, the result in [13], in [14], in assay [15], in [16], in [17] and in [18] was inactive. Also, the result in [19] and in assay [20] was inactive.
Regarding `O=C(O)C(F)(F)C(F)(F)C(F)(F)C(F)(F)C(F)(F)C(F)(F)C(F)(F)C(F)(F)Cl`, the outcome in assay [1], in assay [3], in assay [4], in assay [5], in assay [6] and in [7] was inactive. The result in [8], in assay [9], in assay [10], in [11], in assay [12] and in assay [13] was inactive. The outcome in [15], in assay [16], in [17] and in [19] was inactive. The AC50 (as a rule, the concentration at which the activity in the assay is half-maximal) is 30 µM (active) and 20.4 µM (active) in assay [2]; 39.2 µM (active) and 41.9 µM (active) in [14]; 8.33 µM (active) in [17]; 7.33 µM (active) and 55.2 µM (active) in [18]; 43.1 µM (active) and 45.7 µM (active) in [20].
`O=C(O)C(F)(F)C(F)(F)C(F)(F)C(F)(F)C(F)(F)C(F)(F)C(F)(F)C(F)(F)C(F)(F)C(F)(F)C(F)(F)C(F)(F)C(F)(F)F`: the outcome in [1], in assay [2], in [3], in assay [4], in assay [5] and in assay [6] was inactive. The result in assay [7], in [8], in assay [9], in [10], in assay [11] and in assay [12] was inactive. In addition, the outcome in [13], in [14], in assay [15], in assay [16], in assay [17] and in assay [18] was inactive. Further, the outcome in assay [19] and in assay [20] was inactive. The AC50 in assay [7] was 33.9 nM (active); in assay [14], 5.35 µM (active); in assay [17], 0.641 µM (active).
Consider `FC(F)(F)C(F)(F)C(F)(F)C(F)(F)C(F)(F)C(F)(F)C(F)(F)C(F)(F)CCS`, for which the result in assay [1], in assay [2], in assay [3], in assay [4], in assay [5] and in assay [6] was inactive. In addition, the result in assay [7], in assay [8], in assay [9], in assay [10], in [11] and in assay [12] was inactive. In addition, the result in assay [13], in assay [14], in [15], in assay [16], in [17] and in [18] was inactive. The result in assay [19] and in assay [20] was inactive. Moreover, in assay [13], the AC50 was 0.0438 µM (active).
Take `OCCCC(F)(F)C(F)(F)C(F)(F)C(F)(F)C(F)(F)C(F)(F)C(F)(F)F`: the AC50 in [1] is 42.1 µM (active) and 48.2 µM (active); in assay [2], 35.7 µM (active) and 30 µM (active); in assay [3] it was 49 µM (active); in assay [4], 23.3 µM (active) and 49 µM (active); in [5], 22.1 µM (active) and 43.6 µM (active); in assay [6] it was 43.7 µM (active) and 45.9 µM (active). For the same compound, the AC50 in [7] was 38.3 µM (active) and 28.9 µM (active); in assay [8] it was 18.4 µM (active) and 20.3 µM (active); in assay [9], 41.7 µM (active) and 41.9 µM (active); in assay [10] it was 37.6 µM (active) and 22.7 µM (active); in assay [11], 22.6 µM (active) and 25.1 µM (active); in assay [13], 20.8 µM (active). The AC50 was 11.8 µM (active) and 14 µM (active) in assay [14]; 24.5 µM (active) and 45 µM (active) in [15]; 26.2 µM (active) and 41.2 µM (active) in assay [16]; 11.6 µM (active) and 14.6 µM (active) in assay [17]; 9.95 µM (active) in [18]; 17.8 µM (active) and 20.8 µM (active) in assay [19]. Further, the AC50 in assay [20] is 6.74 µM (active) and 7.22 µM (active). Also, the outcome in [3], in assay [12], in assay [13] and in assay [18] was inactive.
On to `FC(F)(F)C(F)(F)C(F)(F)C(F)(F)CCI`, for which the outcome in assay [1], in assay [2], in [3], in assay [4], in assay [5] and in assay [6] was inactive. Besides, the outcome in assay [7], in assay [8], in [9], in assay [10], in [11] and in [12] was inactive. For the same compound, the result in assay [13], in [14], in [15], in [16], in assay [17] and in assay [18] was inactive. In addition, the outcome in assay [19] and in assay [20] was inactive. Also, in assay [9], the AC50 is 18.7 µM (active).
As for `FC1CC(F)(F)C(F)(F)C1(F)F` (centres undefined), the outcome in [1], in assay [2], in [3], in assay [4], in assay [5] and in assay [6] was inactive. The outcome in [7], in assay [8], in assay [9], in assay [10], in assay [11] and in [12] was inactive. The result in [13], in assay [14], in [15], in assay [16], in assay [17] and in assay [18] was inactive. In addition, the result in [19] and in [20] was inactive.
